The campaign covered roughly 16,000 compounds. About 5,700 (36%) were called active. About 24% were inconclusive and are not listed. The list shows a part of the results. Values without a mark were called inactive. The call rests on the fitted dose curve; in most records, active means well fitted curve in the direction sought with a large enough effect; inconclusive means small, poorly fitted or top-dose-only effect, or effect the other way; inactive means no such curve, though single readings can be large or run the other way.
On the % scale 0 is the no-effect control and ±100 the full control effect.

For the assay, the target named is Cytochrome P450 1A2 (Homo sapiens) (UniProt P05177). As to the kind of experiment: Cytochrome panel assay with activity outcomes. Particulars: recombinant CYP, pro-luciferin dealkylation, luminescence, p450-cyp1a2; series mostly up to 57.1 µM; activity, negative = inhibition: at the top concentration.
Sequence of Cytochrome P450 1A2 (Homo sapiens) (P05177 whole entry, looked up): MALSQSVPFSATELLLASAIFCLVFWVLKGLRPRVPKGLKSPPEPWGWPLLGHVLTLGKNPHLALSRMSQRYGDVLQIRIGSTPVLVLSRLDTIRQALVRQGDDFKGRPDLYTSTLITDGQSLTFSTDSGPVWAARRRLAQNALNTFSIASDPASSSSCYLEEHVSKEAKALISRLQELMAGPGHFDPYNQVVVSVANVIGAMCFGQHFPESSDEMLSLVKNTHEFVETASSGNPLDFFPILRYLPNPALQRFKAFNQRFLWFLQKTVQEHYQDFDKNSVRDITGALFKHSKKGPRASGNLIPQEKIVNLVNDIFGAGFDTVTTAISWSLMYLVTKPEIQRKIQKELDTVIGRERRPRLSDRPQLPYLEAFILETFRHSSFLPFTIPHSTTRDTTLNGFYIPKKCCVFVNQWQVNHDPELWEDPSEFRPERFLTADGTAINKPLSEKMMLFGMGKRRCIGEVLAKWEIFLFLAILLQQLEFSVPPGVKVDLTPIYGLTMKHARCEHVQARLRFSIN
For the compound `COc1cccc([C@H](O)Cn2cc(-c3cccc(CON=C(C)C)c3)nn2)c1`, the activity, negative = inhibition is -3.64% [at 11.4 µM].

For the compound `O=C1C2C3c4ccccc4C(c4ccccc43)C2C(=O)N1c1nc(-c2ccccc2)cs1` (configuration not stated), the “activity, negative = inhibition” value is -8.29%.

For the compound `O=c1c[n+](CCCC[n+]2cc(=O)o[nH]2)[nH]o1`, the activity, negative = inhibition is 2.3% [at 11.4 µM].

`CS(=O)(=O)Nc1cccc(-c2ccc3ncnc(NC4CC4)c3c2)c1`: the AC50 was 631 nM (active).

Take `O=C(Nc1ccc(F)cc1)c1cc(S(=O)(=O)N2CCCCC2)cs1`: the AC50 was 17800 nM (active).

`COC(=O)[C@@H]1CC[C@H](C)[C@@H](c2ccc(C)cc2)N1C(=O)c1ccc(/C=N\O[C@@H]2O[C@H](COC(C)=O)[C@H](OC(C)=O)[C@H](OC(C)=O)[C@H]2OC(C)=O)cc1`: the activity, negative = inhibition was -1.33% [at 11.4 µM].

In the case of `COc1cccc([C@@H]2Oc3ccc(OC)cc3/C(=N/O[C@@H](C)c3cc(-c4c(C)cc(C)cc4C)no3)[C@@H]2O)c1`, the activity, negative = inhibition is -10.9% [at 11.4 µM].

`COc1ccc2cc(C(=O)Nc3ccc(F)cc3)sc(=O)c2c1OC`: the AC50 was 1120 nM (active).

Regarding `CC(=O)Nc1ccc(NC(=O)C2CCN(S(=O)(=O)c3cccc4nonc34)CC2)cc1`, the “activity, negative = inhibition” value is -2.52%.

As for `CNc1nc(-c2cccc(NS(C)(=O)=O)c2)nc2ccccc12`, the AC50 was 398 nM (active).

On to `Cc1ccc(CS(=O)(=O)CCC(=O)NCCCN2CCCC2)cc1`, for which the “activity, negative = inhibition” value was -13.9%.

With `COc1ccc(N2CCN(Cc3nc4c(c(=O)n(C)c(=O)n4C)n3CC(C)=O)CC2)cc1`, the “activity, negative = inhibition” value was -4.78%.

As for `CC1=CC(=C2C(=O)c3ccccc3C2=O)C=C(C)O1`, the AC50 was 200 nM (active).

As to `CCOC(=O)c1ccc2nc(C)c(CCC(C)=O)c(Cl)c2c1`, the AC50 (in general, the concentration giving half of the maximal activity seen) was 8910 nM (active).

Turning to `CCc1c2c(nc3ccc(OC)cc13)COC2`, the AC50 is 794 nM (active).

Take `COC(=O)/C(=C\C(=O)c1ccccc1)Nc1cccc(C(F)(F)F)c1`: the AC50 is 2240 nM (active).

For `O=C(NCCc1ccccc1)C(=O)NCC1(c2ccccc2)CCCC1`, the “activity, negative = inhibition” value was 6.35%.

For the compound `COc1ccc(CC(=O)N2CCN(c3ccc(C4=NNC(=O)CC4C)cc3)CC2)cc1` (configuration not stated), the “activity, negative = inhibition” value is 3.77%.

As to `COc1ccc(Nc2ncc(C(=O)N3CCN(Cc4ccccc4)CC3)c3ccccc23)cc1`, the “activity, negative = inhibition” value is -12.5%.

In the case of `COc1ccc(S(=O)(=O)N2CCCN(CC(=O)Nc3ccc(OC)c(Cl)c3)CC2)cc1`, the AC50 is 1410 nM (active).

As for `O=C(Cc1ccccc1)NC(=S)Nc1cc(C(F)(F)F)ccc1Cl`, the AC50 is 2000 nM (active).

As to `CC(C)=CCC/C(C)=C/CO/N=C1/[C@H]2O[C@@H]2[C@@H](O)[C@H]2[C@H]1CCn1c(=O)n(-c3ccccc3)c(=O)n12`, the activity, negative = inhibition was 3.05% [at 11.4 µM].

On to `Cc1nc2cnc(Nc3ccccc3)nc2n(Cc2cccs2)c1=O`, for which the AC50 was 1580 nM (active).

As to `O=C(O)CCC(=O)c1ccc(Cl)cc1`, the activity, negative = inhibition was -17.8% [at 11.4 µM].

On to `Cc1ccc(S(=O)(=O)N2CCC(C(=O)NCCCOC(C)C)CC2)cc1`, for which the “activity, negative = inhibition” value is -2.51%.

Turning to `Cn1c(SCC(=O)NC2CC2)nnc1-c1cccc(NC(=O)c2ccccc2F)c1`, the “activity, negative = inhibition” value was 17.5%.

Take `N=C(N)c1ccc(N=Nc2c(O)ccc3c2[nH]c2ccccc23)cc1`: the AC50 was 1580 nM (active).

For the origin of these results see PubChem BioAssay AID1851 (National Center for Advancing Translational Sciences (NCATS), 2009).
